Inconclusive results are not listed. Activity calls are given as the source filed them. Unless noted, calls follow the shape of the dose curve; as a rule, active = well fitted curve in the direction sought with a large enough effect in the repeat runs; inconclusive = weak or mixed curves; inactive = no such curve, though single readings can be large; an effect the other way counts as inactive or inconclusive.

From PubChem BioAssay (Tox21) come the findings set out here.

Experiment [1] is described as follows: qHTS RealTime-Glo MT Cell Viability Assay in HEK293 cells - 0 hour (AID 1224880). Also: top concentration of the series differs between compounds; nearly all actives have a fitted effect of over 45% in size. The essentials: (§1)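 Cells were seeded together with NanoLuc luciferase and a prosubstrate that viable cells reduce to a luciferase substrate. After a 5 h incubation at 37 C/5% CO2, compounds were added and luminescence was measured repeatedly during 40 h of treatment.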
Experiment [2] in a line: A CellTox Green Cytotoxicity Assay to monitor cytotoxicity in HEK293 cells - 32 hour (AID 1224881). Also: nearly all actives have a fitted effect of over 40% in size. The method in brief:
(§2)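 Nonlytic real-time cytotoxicity: HEK293 + CellTox Green reagent plated, 5 h preincubation, pintool compound addition (23 nL in DMSO), 37 C for 40 h, fluorescence measured at successive time points.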

The nature of experiment [3]: A CellTox Green Cytotoxicity Assay to monitor cytotoxicity in HepG2 cells - 0 hour (AID 1224882). Also: nearly all actives have a fitted effect of over 35% in size. The essentials:
(§3)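 Read-out is fluorescence of a cyanine dye excluded from live cells that stains DNA of dead HepG2 cells, with signal proportional to cytotoxicity. Plates were read at 0, 8, 16, 24, 32 and 40 h after compound addition.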

A short description of experiment [4]: A CellTox Green Cytotoxicity Assay to monitor cytotoxicity in HepG2 cells - 32 hour (AID 1224883). Also: nearly all actives have a fitted effect of over 50% in size. The method in brief:
as §3

Experiment [5] is described as follows: A CellTox Green Cytotoxicity Assay to monitor cytotoxicity in HEK293 cells - 8 hour (AID 1224884). Also: nearly all actives have a fitted effect of over 35% in size. The method in brief: as §2
Experiment [6] is described as follows: qHTS RealTime-Glo MT Cell Viability Assay in HepG2 cells - 16 hour (AID 1224885). Also: nearly all actives have a fitted effect of over 50% in size. The essentials: (§4)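 Viability was tracked continuously by NanoLuc luminescence from prosubstrate reduced by living HepG2 cells, at successive time points over 40 h of compound exposure. Cells with reagent were preincubated 5 h at 37 °C before compound addition.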
A short description of experiment [7]: qHTS RealTime-Glo MT Cell Viability Assay in HEK293 cells - 24 hour (AID 1224886). Also: nearly all actives have a fitted effect of over 50% in size. Also: potency is read from the fitted curve at half-maximal effect. The essentials:
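Viability tracked continuously by luminescence as live cells reduce a prosubstrate for NanoLuc; HEK293 cells preincubated 5 h, compound-treated at 37 C, and read at 0, 8, 16, 24, 32 and 40 h.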

A short description of experiment [8]: qHTS RealTime-Glo MT Cell Viability Assay in HEK293 cells - 8 hour (AID 1224887). Also: nearly all actives have a fitted effect of over 50% in size. Also: potency is read from the fitted curve at half-maximal effect. The method in brief:
as §1

Experiment [9] in a line: A CellTox Green Cytotoxicity Assay to monitor cytotoxicity in HEK293 cells - 16 hour (AID 1224888). Also: nearly all actives have a fitted effect of over 35% in size. The essentials: as §2
Experiment [10] can be described thus: qHTS RealTime-Glo MT Cell Viability Assay in HepG2 cells - 0 hour (AID 1224889). Also: nearly all actives have a fitted effect of over 50% in size. The essentials: as §4
The nature of experiment [11]: A CellTox Green Cytotoxicity Assay to monitor cytotoxicity in HepG2 cells - 8 hour (AID 1224890). Also: nearly all actives have a fitted effect of over 45% in size. The method in brief:
as §3

The nature of experiment [12]: qHTS assay to identify small molecule antagonists of the estrogen receptor alpha (ER-alpha) signaling pathway using the BG1 cell line in the presence of 0.1 nM 17-beta-estradiol - cell viability counter screen (AID 1259241). Also: nearly all actives have a fitted effect of over 40% in size. The method in brief:
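Cytotoxicity counter-screen: live-cell protease activity measured by fluorescence (30 min reagent step) in the same wells. Cells were VM7Luc4E2 with endogenous ER-alpha and ERE-driven luciferase, treated 22 hr at 37C alongside 0.1 nM 17beta-estradiol final.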

The nature of experiment [13]: qHTS assay to identify small molecule antagonists of the androgen receptor (AR) signaling pathway using the MDA cell line in the presence of 0.5 nM R1881 - cell viability counter screen (AID 1259242). Also: nearly all actives have a fitted effect of over 45% in size. The method in brief:
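Counter screen for cytotoxicity run in the same wells as the AR antagonist reporter screen: MDA-kb2 cells were treated 16 hr with test compounds and 0.5 nM R1881, then live-cell protease activity was measured by fluorescence.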

Experiment [14] has as its target Estrogen receptor (Homo sapiens) (UniProt P03372). Put plainly: qHTS assay to identify small molecule antagonists of the estrogen receptor alpha (ER-alpha) signaling pathway using the BG1 cell line in the presence of 0.1 nM 17-beta-estradiol (AID 1259244). Also: nearly all actives have a fitted effect of over 50% in size. The essentials:
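Cells: VM7Luc4E2, endogenous ER-alpha, 4x ERE-luc stable. Pre-culture 5 d, phenol red-free, charcoal-stripped FBS. Plated 24 h, compound + E2 0.1 nM final, 22 h 37C/5% CO2. Readout ONE-Glo luminescence.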

Experiment [15] in a line: qHTS assay to identify small molecule phospholipidosis (PLD) inducers (AID 1259344; active = well fitted curve in the direction sought with a large enough effect; an effect the other way counts as inactive or inconclusive). The essentials:
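Phospholipidosis is scored by imaging LipidTOX-stained pits in HepG2 cells exposed to compound for 24 h at 37 C; pit counts and integrated intensities per well and per cell serve as outputs.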

A short description of experiment [16]: qHTS assay to identify small molecule HDAC inhibitors (AID 1259364). Also: top concentration of the series differs between compounds; nearly all actives have a fitted effect of over 45% in size. The essentials: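 Luminescence from a cell-permeant luminogenic class I/II HDAC substrate reports endogenous deacetylase activity in intact HCT-116 cells treated with compounds for 2 h.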
Experiment [17] in a line: qHTS assay to identify small molecule HDAC inhibitors - cell viability counter screen (AID 1259365). The essentials:
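CellTiter-Glo luminescence (30 min, room temperature) reported viability after a 2 h compound exposure at 37 C. Cells: wild-type HCT-116, 1,500 per well, seeded the night before.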

A short description of experiment [18]: qHTS assay to identify small molecule agonists of the sonic hedgehog signaling (Shh) pathway - cell viability counter screen (AID 1259366). Also: nearly all actives have a fitted effect of over 50% in size. Also: potency is read from the fitted curve at half-maximal effect. The method in brief: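 Cytotoxicity counter screen: CellTiter-Fluor reagent added after 23 h compound exposure, then 1 h at 37C and fluorescence read. Cells were 3T3 Gli1-Luc, seeded 2,000 per well and dosed 4 h post-plating.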

Experiment [19] can be described thus: qHTS assay to identify small molecule antagonists of the sonic hedgehog signaling (Shh) pathway - cell viability counter screen (AID 1259367). Also: nearly all actives have a fitted effect of over 55% in size. Also: potency is read from the fitted curve at half-maximal effect. The method in brief: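 Cells: 3T3 Gli1-Luc, 2,000/well, 4 hr pre-incubation. Compounds in DMSO, then conditioned medium. Incubation 24 hr, 37C, 5% CO2. CellTiter-Fluor at 23 hr, 1 hr, fluorescence.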
Experiment [20] deals with Androgen receptor (Homo sapiens) (UniProt P10275). Put plainly: qHTS assay to identify small molecule antagonists of the androgen receptor (AR) signaling pathway using the MDA cell line in the presence of 0.5 nM R1881 (AID 1259243). Also: nearly all actives have a fitted effect of over 50% in size. Also: potency is read from the fitted curve at half-maximal effect. The method in brief: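 Luciferase luminescence is the read-out: compounds are tested for suppressing 0.5 nM R1881-driven MMTV reporter activity in MDA-kb2 cells after 16 hr at 37C.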
Sequence of Androgen receptor (Homo sapiens) (P10275 whole entry, looked up): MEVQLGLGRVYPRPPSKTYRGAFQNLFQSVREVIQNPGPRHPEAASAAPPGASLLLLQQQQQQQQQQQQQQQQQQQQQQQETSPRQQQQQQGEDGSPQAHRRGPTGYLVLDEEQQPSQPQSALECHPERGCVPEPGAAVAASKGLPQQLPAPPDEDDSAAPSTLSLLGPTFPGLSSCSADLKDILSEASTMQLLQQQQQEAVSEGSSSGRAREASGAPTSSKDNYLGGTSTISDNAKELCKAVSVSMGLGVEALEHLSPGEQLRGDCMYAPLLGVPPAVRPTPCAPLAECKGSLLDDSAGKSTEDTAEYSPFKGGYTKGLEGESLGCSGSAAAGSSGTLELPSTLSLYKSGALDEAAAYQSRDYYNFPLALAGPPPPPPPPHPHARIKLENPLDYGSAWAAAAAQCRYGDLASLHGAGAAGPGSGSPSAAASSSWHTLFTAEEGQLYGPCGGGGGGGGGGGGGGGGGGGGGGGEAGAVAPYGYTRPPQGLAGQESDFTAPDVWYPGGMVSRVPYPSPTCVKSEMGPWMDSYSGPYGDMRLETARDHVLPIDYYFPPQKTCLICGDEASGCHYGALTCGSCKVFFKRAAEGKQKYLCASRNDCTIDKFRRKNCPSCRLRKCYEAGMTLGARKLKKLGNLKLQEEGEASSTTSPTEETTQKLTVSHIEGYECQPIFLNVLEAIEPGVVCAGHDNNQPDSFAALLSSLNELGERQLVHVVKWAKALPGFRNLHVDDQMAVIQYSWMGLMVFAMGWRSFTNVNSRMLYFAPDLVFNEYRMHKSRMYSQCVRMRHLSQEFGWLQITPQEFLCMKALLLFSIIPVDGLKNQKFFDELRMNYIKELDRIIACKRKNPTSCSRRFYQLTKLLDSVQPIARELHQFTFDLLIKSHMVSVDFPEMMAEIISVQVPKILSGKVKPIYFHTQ

Sequence of Estrogen receptor (Homo sapiens) (P03372 whole entry, looked up): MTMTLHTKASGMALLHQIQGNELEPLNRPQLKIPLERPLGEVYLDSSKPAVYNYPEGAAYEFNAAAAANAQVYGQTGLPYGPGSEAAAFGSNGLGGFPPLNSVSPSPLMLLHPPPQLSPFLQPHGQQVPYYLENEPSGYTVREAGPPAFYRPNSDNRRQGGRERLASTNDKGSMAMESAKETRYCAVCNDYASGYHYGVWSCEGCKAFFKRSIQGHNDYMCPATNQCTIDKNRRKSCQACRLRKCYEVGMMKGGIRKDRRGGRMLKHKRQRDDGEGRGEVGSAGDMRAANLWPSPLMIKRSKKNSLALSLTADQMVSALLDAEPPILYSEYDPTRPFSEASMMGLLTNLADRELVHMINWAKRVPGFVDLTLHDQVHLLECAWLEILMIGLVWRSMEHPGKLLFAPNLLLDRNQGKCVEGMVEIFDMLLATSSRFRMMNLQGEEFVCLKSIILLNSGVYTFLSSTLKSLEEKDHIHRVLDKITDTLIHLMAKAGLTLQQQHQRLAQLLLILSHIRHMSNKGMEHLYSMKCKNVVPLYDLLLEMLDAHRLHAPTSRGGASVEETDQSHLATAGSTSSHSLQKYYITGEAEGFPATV

Regarding `NC(=O)OCCCc1ccccc1`, the molecule was classed as inactive in experiment [1], in [3], in experiment [10], in experiment [12] and in experiment [17]. Further, the Potency entry in [2], in experiment [4], in experiment [5], in experiment [6], in [7] and in experiment [8] was “inactive” each time. For the same molecule, the Potency result in experiment [9], in [11], in [13], in experiment [14], in [15] and in experiment [16] was “inactive” in each case. In addition, the Potency entry in experiment [18] and in experiment [19] was “inactive” throughout.

In the case of `C=C(C)[C@H]1CN[C@H](C(=O)O)[C@H]1CC(=O)O`, the result in experiment [1], in experiment [3], in experiment [10], in experiment [12] and in experiment [17] was inactive. Moreover, the Potency result in experiment [2], in experiment [4], in [5], in experiment [6], in experiment [7] and in experiment [8] was “inactive” each time. Also, the Potency result in [9], in experiment [11], in experiment [13], in [14], in [15] and in experiment [16] was “inactive” throughout. Further, the Potency entry in experiment [18] and in experiment [19] was “inactive” throughout.

For the molecule `C[C@H]1CCCC(=O)CCC/C=C/c2cc(O)cc(O)c2C(=O)O1`, the molecule was classed as inactive in experiment [1], in experiment [3], in experiment [10], in [12] and in [17]. For the same molecule, the Potency entry in experiment [2], in experiment [4], in experiment [5], in experiment [6], in experiment [9] and in experiment [11] was “inactive” throughout. The Potency result in [13] is “inactive”. Further, the Potency in [7] is 33.4 µM (active); in [8], 42.1 µM (active); in [20] it was 20.9 µM (active); in experiment [18] it was 20.9 µM (active); in experiment [19], 23.4 µM (active).

Take `O=C/C=C/c1ccco1`: the call in [1], in experiment [3], in experiment [10], in experiment [12] and in [17] was inactive. The Potency entry in experiment [2], in experiment [4], in experiment [5], in experiment [6], in [7] and in [8] was “inactive” in each case. For the same molecule, the Potency entry in experiment [9], in [11], in experiment [13], in experiment [20], in experiment [16] and in [18] was “inactive” each time. Further, in experiment [19], the Potency entry was “inactive”.

With `O=C(O)C(Br)(Br)Br`, the call in experiment [1], in [3], in experiment [10], in experiment [12] and in [17] was inactive. Further, the Potency result in experiment [2], in experiment [4], in [5], in experiment [6], in [7] and in experiment [8] was “inactive” throughout. The Potency entry in [9], in [11], in experiment [13], in [14], in experiment [16] and in [18] was “inactive” throughout. The Potency entry in experiment [19] was “inactive”.

Take `COC(=O)c1ccc(CBr)cc1`: the call in experiment [1], in [3], in experiment [10], in experiment [12] and in [17] was inactive. Also, the Potency result in [2], in [4], in experiment [5], in experiment [6], in experiment [7] and in experiment [8] was “inactive” in each case. Further, the Potency entry in experiment [9], in [11], in experiment [13], in experiment [20], in [14] and in [18] was “inactive” in each case. Further, the Potency entry in experiment [19] is “inactive”.

Regarding `CCC(C)(C#N)N=NC(C)(C#N)CC` (stereo not given), the call in [1], in experiment [3], in [10], in [12] and in [17] was inactive. Moreover, the Potency result in experiment [2], in [4], in experiment [5], in [6], in experiment [7] and in experiment [8] was “inactive” in each case. Further, the Potency entry in experiment [9], in experiment [11], in experiment [13], in experiment [14], in experiment [16] and in experiment [18] was “inactive” in each case. Further, the Potency result in experiment [19] was “inactive”.

`OCC(Cl)CCl` (stereo not given): the outcome in [1], in [3], in experiment [10], in experiment [12] and in experiment [17] was inactive. In addition, the Potency result in experiment [2], in experiment [4], in experiment [5], in [6], in [7] and in experiment [8] was “inactive” each time. Besides, the Potency entry in [9], in experiment [11], in [13], in experiment [14], in [16] and in [18] was “inactive” throughout. In addition, the Potency result in experiment [19] is “inactive”.
